Assay [1] concerns the target human RAR-related Orphan Receptor gamma (RORg), RORC (gene 6097) (UniProt P51449). Put plainly: ATG_RORg_TRANS: Attagene TRANS-FACTORIAL HepG2 Assay for human RAR-related Orphan Receptor gamma (RORg) (AID 2283011; active means hit-call score of the fitted dose curve at least 0.9, where 1 is the maximum). The method in brief: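 Reporter transcripts from a transfected RORg-GAL4 chimera in HepG2 cells were quantified 24 h after dosing by RT-PCR, 6-FAM labelling, HpaI digestion and capillary electrophoresis; increases over DMSO baseline were fitted.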

Assay [2] addresses Retinoic acid receptor RXR-alpha (Homo sapiens) (UniProt P19793). Put plainly: ATG_RXRa_TRANS: Attagene TRANS-FACTORIAL HepG2 Assay for human Retinoid X Receptor alpha (RXRa) (AID 2283012; active means hit-call score of the fitted dose curve at least 0.9, where 1 is the maximum). In a few lines:
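Measures exogenous chimeric NR-GAL4 activity in transfected HepG2 liver cells after 24 h of dosing. Induced reporter mRNA was detected by RT-PCR with capillary electrophoresis, and gain of signal was analysed against DMSO.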

Assay [3] concerns the target human Thyroid Receptor alpha (THRa1), THRA (gene 7067) (UniProt P10827). Nature of the assay: ATG_THRa1_TRANS: Attagene TRANS-FACTORIAL HepG2 Assay for human Thyroid Receptor alpha (THRa1) (AID 2283014; active means hit-call score of the fitted dose curve at least 0.9, where 1 is the maximum). The method in brief: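 Transcripts from GAL4-UAS-driven reporters, measured after 24 h compound exposure by RT-PCR plus capillary electrophoresis of 6-FAM-labeled fragments, were fitted for gain of signal relative to DMSO. Cells: transiently transfected HepG2 expressing NR-Gal4 chimeras.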

Read-out in assay [4]: E-selectin (Homo sapiens) (UniProt P16581)
Nature of the assay: BSK_3C_Eselectin: BioMAP Diversity Plus: 3C Assay for Eselectin Biomarker Activity (AID 2283015).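 On outcome: cell surface E-selectin protein quantified by ELISA 24 h after dosing.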 The conditions noted are these: primary human endothelial cells (HUVEC); actives raise or lower the signal. The method in brief:
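E-selectin ELISA readout, fitted bidirectionally relative to DMSO, taken 24 h post-dosing in HUVEC cultures of the 3C system. Overt cytotoxicity tracked with sulforhodamine B staining of parallel wells.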

Read-out in assay [5]: Interleukin-1 alpha (IL1a), IL1A (gene 3552)
Nature of the assay: BSK_BE3C_IL1a: BioMAP Diversity Plus: BE3C Assay for Interleukin-1 alpha (IL1a) Biomarker Activity (AID 2283016). The conditions noted are these: primary human bronchial epithelial cells; actives raise or lower the signal. The method in brief:
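Signal from IL-1a ELISA, taken 24 h after chemical dosing of human bronchial epithelial cells, is compared with DMSO as baseline using bidirectional curve fitting.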

Read-out in assay [6]: Monocyte Chemoattractant Protein-1 (MCP1), CCL2 (gene 6347)
Put plainly: BSK_3C_MCP1: BioMAP Diversity Plus: 3C Assay for Monocyte Chemoattractant Protein-1 (MCP1) Biomarker Activity (AID 2283017). The conditions noted are these: primary human endothelial cells (HUVEC); actives raise or lower the signal. The method in brief: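 MCP-1 was measured by ELISA 24 h after dosing in primary HUVEC 3C cultures and fitted in both directions relative to DMSO; cytotoxicity was checked by SRB total-protein staining in parallel wells.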

Read-out in assay [7]: Monocyte Chemoattractant Protein-1 (MCP1), CCL2 (gene 6347)
Put plainly: BSK_4H_MCP1: BioMAP Diversity Plus: 4H Assay for Monocyte Chemoattractant Protein-1 (MCP1) Biomarker Activity (AID 2283018). The conditions noted are these: primary human endothelial cells (HUVEC); actives raise or lower the signal. In a few lines: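 Endothelial cells from umbilical vein were treated with test chemical, then after 24 h MCP-1 levels were quantified by ELISA; endpoint values came from bidirectional fitting with DMSO as baseline of activity.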

Read-out in assay [8]: Interleukin-8 (IL8), CXCL8 (gene 3576)
Put plainly: BSK_3C_IL8: BioMAP Diversity Plus: 3C Assay for Interleukin-8 (IL8) Biomarker Activity (AID 2283020). Conditions: primary human endothelial cells (HUVEC); actives raise or lower the signal. In a few lines:
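Endothelial primary cells of human umbilical vein origin are dosed with chemical; after 24 h the IL-8 biomarker is measured by ELISA, and concentration–response is fitted in both directions versus DMSO.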

Read-out in assay [9]: Monokine induced gamma interferon (MIG), CXCL9 (gene 4283)
Nature of the assay: BSK_3C_MIG: BioMAP Diversity Plus: 3C Assay for Monokine induced gamma interferon (MIG) Biomarker Activity (AID 2283021).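 Further: MIG protein level measured by immunoassay in the treated endothelial cultures.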 The conditions noted are these: primary human endothelial cells (HUVEC); actives raise or lower the signal. In a few lines:
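Endothelial primary cells (human umbilical vein) are dosed with test chemical in the 3C system. MIG levels are measured by ELISA at 24 h and fitted in both directions relative to DMSO.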

For assay [10], the target named is human Vitamin D Receptor (VDR), VDR (gene 7421) (UniProt P11473). Nature of the assay: ATG_VDR_TRANS: Attagene TRANS-FACTORIAL HepG2 Assay for human Vitamin D Receptor (VDR) (AID 2283022; active means hit-call score of the fitted dose curve at least 0.9, where 1 is the maximum). The method in brief:
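Transactivation by an exogenous VDR-Gal4 chimera in transiently transfected HepG2 cells was measured as reporter transcript level 24 hours after chemical treatment. RT-PCR products were analysed by capillary electrophoresis and fitted in the positive direction relative to DMSO.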

A short description of assay [11]: BSK_3C_SRB: Viability Assessment in the BioMAP Diversity Plus: 3C Assay (AID 2283023).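 Further: fitted both ways against DMSO so a hit may be signal rise or drop.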 Conditions: primary human endothelial cells (HUVEC). In a few lines: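 Cytotoxicity readout in parallel HUVEC 3C cultures: after 24 h compound exposure, cells fixed with 10% TCA, stained with 0.1% SRB and read at 560 nm. Gain or loss relative to DMSO fitted.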
Assay [12] can be described thus: BSK_3C_Vis: BioMAP Diversity Plus: 3C Assay for Morphology Visualization (AID 2283025).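 Further: fitted both ways so gain or loss versus DMSO counts.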 The conditions noted are these: primary human endothelial cells (HUVEC). The method in brief:
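Morphology read by light microscopy serves as a background control for the multiplexed 3C assay in human umbilical vein endothelial cells, taken 24 h after dosing, with DMSO as the negative control and bidirectional curve fitting.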

Assay [13] in a line: BSK_4H_SRB: Viability Assessment in the BioMAP Diversity Plus: 4H Assay (AID 2283027).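 Further: cells exposed to compound for 24 h before staining.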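 On AC50: curves fitted both ways versus DMSO so AC50 may be loss or gain.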 The conditions noted are these: primary human endothelial cells (HUVEC). The method in brief:
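Cytotoxicity read-out in primary human endothelial cells: after 24 h compound exposure, cells were TCA-fixed (10%), stained with 0.1% SRB and absorbance taken at 560 nm. Values fitted in both directions relative to DMSO.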

Assay [14] can be described thus: BSK_BE3C_SRB: Viability Assessment in the BioMAP Diversity Plus: BE3C Assay (AID 2283028).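 On AC50: fitted both ways so AC50 may mark signal gain or loss versus DMSO.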 Conditions: primary human bronchial epithelial cells. The method in brief:
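Cytotoxicity read-out: SRB (0.1%) staining of TCA-fixed (10%) human lung bronchial epithelial cells, absorbance 560 nm, 24 h post-dosing. Curves fitted both directions relative to DMSO.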

Read-out in assay [15]: Thrombomodulin, THBD (gene 7056)
Put plainly: BSK_3C_Thrombomodulin: BioMAP Diversity Plus: 3C Assay for Thrombomodulin Biomarker Activity (AID 2283029). The conditions noted are these: primary human endothelial cells (HUVEC); actives raise or lower the signal. The method in brief:
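Endothelial cells from umbilical vein are dosed with test chemical and incubated 24 h. Thrombomodulin is then quantified by ELISA, with DMSO serving as negative control and activity baseline.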

Read-out in assay [16]: Urokinase-type plasminogen activator receptor (uPAR), PLAUR (gene 5329)
Nature of the assay: BSK_4H_uPAR: BioMAP Diversity Plus: 4H Assay for Urokinase-type plasminogen activator receptor (uPAR) Biomarker Activity (AID 2283030). The conditions noted are these: primary human endothelial cells (HUVEC); actives raise or lower the signal. The method in brief: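 uPAR level read by ELISA on HUVEC cultures (BioMAP 4H) 24 h post-dosing, analyzed for gain or loss relative to DMSO. Parallel SRB staining assessed overt cytotoxicity.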

Read-out in assay [17]: Matrix Metallopeptidase 1 (MMP1), MMP1 (gene 4312)
Nature of the assay: BSK_BE3C_MMP1: BioMAP Diversity Plus: BE3C Assay for Matrix Metallopeptidase 1 (MMP1) Biomarker Activity (AID 2283024). Conditions: primary human bronchial epithelial cells; actives raise or lower the signal. The method in brief: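 MMP1 signal, measured by ELISA after a 24 h chemical exposure of human primary bronchial epithelial cells, is analysed with bidirectional fitting using DMSO as negative control.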

Read-out in assay [18]: Pselectin, SELP (gene 6403)
Put plainly: BSK_4H_Pselectin: BioMAP Diversity Plus: 4H Assay for Pselectin Biomarker Activity (AID 2283026). The conditions noted are these: primary human endothelial cells (HUVEC); actives raise or lower the signal. The method in brief: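 Endothelial primary cells (human umbilical vein) are dosed, incubated 24 h, and assayed for surface P-selectin by ELISA; responses in either direction are fitted relative to the DMSO negative control.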

The target in assay [19] is human Retinoid X Receptor beta (RXRb), RXRB (gene 6257) (UniProt P28702). Nature of the assay: ATG_RXRb_TRANS: Attagene TRANS-FACTORIAL HepG2 Assay for human Retinoid X Receptor beta (RXRb) (AID 2283013; active means hit-call score of the fitted dose curve at least 0.9, where 1 is the maximum). The method in brief:
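Chimeric receptor-Gal4 activity was assessed in transiently transfected human HepG2 cells after 24 h exposure. Transcripts from GAL4-UAS reporters were quantified by fluorescent RT-PCR and capillary electrophoresis, with DMSO as negative control and baseline.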

Read-out in assay [20]: Human Leukocyte Antigen - DR isotype (HLADR), HLA-DRA (gene 3122)
Put plainly: BSK_3C_HLADR: BioMAP Diversity Plus: 3C Assay for Human Leukocyte Antigen - DR isotype (HLADR) Biomarker Activity (AID 2283019).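 Further: ELISA of cell-surface HLA-DR on HUVEC 24 h after dosing.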 The conditions noted are these: primary human endothelial cells (HUVEC); actives raise or lower the signal. The method in brief:
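Bidirectional fitting against DMSO was applied to the HLA-DR ELISA signal from human umbilical vein endothelial cells, 24 h post-dose. Cytotoxicity came from parallel SRB total-protein staining; 3C proliferation was counted by SRB at 48 h.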

Here are results for nine compounds from PubChem BioAssay (EPA / NIEHS).

Structures are written as SMILES. Where “and” joins values, the source holds several entries; their conditions need not be identical. Equal values may be shown once. Records with an inconclusive call do not appear. More than one record can exist for a structure, and the calls need not agree. Calls of active or inactive are those of the source. How the source made its calls, unless noted: active means hit-call score of the fitted dose curve at least 0.9, where 1 is the maximum; inactive means score below 0.9.

Chain of human Thyroid Receptor alpha (THRa1), THRA (gene 7067) (P10827 whole entry, looked up, the tested form may be a part): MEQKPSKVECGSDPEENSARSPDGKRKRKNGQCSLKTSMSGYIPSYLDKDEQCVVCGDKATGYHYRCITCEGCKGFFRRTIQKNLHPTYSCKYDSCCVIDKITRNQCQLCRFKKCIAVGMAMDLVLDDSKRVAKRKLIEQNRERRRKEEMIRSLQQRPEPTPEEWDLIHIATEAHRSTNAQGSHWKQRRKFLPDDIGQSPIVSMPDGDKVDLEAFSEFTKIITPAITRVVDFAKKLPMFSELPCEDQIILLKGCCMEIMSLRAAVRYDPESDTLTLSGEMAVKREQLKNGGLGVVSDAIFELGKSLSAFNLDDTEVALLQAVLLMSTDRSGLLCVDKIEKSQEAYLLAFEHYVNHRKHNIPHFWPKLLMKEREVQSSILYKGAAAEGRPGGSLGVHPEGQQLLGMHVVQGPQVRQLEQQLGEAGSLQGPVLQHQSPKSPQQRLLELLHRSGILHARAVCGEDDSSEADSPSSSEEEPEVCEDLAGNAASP
Chain of human Vitamin D Receptor (VDR), VDR (gene 7421) (P11473 whole entry, looked up, the tested form may be a part): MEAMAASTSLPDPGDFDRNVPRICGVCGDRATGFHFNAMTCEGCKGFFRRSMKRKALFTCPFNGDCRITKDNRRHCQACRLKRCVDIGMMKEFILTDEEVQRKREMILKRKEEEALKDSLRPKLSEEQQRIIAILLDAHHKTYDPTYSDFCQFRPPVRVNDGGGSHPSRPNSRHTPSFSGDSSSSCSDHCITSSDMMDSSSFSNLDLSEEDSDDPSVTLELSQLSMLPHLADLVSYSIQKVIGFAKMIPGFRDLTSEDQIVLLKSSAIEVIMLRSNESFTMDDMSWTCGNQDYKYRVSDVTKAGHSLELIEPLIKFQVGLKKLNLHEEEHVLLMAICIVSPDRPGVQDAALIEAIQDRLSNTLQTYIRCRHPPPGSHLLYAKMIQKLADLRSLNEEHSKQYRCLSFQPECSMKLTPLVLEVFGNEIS
Chain of Retinoic acid receptor RXR-alpha (Homo sapiens) (P19793 whole entry, looked up, the tested form may be a part): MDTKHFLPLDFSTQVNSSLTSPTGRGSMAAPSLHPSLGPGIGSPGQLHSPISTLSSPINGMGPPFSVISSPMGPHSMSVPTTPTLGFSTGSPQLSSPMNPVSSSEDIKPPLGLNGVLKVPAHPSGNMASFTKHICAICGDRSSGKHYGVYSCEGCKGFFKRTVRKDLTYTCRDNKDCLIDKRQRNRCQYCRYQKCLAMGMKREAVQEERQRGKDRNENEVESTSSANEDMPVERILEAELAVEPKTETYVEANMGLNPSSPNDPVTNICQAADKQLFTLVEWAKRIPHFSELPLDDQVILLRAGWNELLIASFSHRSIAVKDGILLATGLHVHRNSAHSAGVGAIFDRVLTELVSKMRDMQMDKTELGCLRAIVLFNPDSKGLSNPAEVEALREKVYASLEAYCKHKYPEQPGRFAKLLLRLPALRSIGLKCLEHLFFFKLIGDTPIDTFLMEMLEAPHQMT
Chain of E-selectin (Homo sapiens) (P16581 whole entry, looked up): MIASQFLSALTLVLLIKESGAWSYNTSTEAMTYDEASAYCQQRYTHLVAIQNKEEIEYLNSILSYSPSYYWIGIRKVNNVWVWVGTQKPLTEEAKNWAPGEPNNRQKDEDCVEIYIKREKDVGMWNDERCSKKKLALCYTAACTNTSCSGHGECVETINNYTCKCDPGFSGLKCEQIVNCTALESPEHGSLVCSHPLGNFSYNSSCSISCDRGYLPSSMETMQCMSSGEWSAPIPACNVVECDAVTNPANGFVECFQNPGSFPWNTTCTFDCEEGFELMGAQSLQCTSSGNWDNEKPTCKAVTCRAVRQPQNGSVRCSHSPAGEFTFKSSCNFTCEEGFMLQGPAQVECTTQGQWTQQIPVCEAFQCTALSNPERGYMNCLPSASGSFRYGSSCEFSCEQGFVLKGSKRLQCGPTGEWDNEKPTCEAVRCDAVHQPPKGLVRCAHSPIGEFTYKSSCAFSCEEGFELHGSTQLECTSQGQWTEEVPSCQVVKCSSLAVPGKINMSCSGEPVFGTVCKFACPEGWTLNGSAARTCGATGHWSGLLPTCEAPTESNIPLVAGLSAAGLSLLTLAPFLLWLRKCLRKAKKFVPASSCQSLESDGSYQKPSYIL
Chain of human RAR-related Orphan Receptor gamma (RORg), RORC (gene 6097) (P51449 whole entry, looked up, the tested form may be a part): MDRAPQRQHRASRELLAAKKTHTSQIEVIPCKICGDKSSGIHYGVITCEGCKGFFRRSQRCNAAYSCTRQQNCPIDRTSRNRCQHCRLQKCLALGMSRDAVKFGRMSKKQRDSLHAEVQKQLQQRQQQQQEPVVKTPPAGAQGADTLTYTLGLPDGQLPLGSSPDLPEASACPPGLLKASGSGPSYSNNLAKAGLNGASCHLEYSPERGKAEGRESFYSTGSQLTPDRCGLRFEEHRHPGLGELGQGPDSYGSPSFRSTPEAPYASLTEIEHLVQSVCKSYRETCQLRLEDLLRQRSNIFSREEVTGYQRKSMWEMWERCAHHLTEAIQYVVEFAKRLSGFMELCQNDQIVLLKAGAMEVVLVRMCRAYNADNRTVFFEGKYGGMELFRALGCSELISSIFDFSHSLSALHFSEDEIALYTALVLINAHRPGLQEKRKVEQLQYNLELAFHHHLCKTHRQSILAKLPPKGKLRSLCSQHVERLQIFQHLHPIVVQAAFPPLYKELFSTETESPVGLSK
Chain of human Retinoid X Receptor beta (RXRb), RXRB (gene 6257) (P28702 whole entry, looked up, the tested form may be a part): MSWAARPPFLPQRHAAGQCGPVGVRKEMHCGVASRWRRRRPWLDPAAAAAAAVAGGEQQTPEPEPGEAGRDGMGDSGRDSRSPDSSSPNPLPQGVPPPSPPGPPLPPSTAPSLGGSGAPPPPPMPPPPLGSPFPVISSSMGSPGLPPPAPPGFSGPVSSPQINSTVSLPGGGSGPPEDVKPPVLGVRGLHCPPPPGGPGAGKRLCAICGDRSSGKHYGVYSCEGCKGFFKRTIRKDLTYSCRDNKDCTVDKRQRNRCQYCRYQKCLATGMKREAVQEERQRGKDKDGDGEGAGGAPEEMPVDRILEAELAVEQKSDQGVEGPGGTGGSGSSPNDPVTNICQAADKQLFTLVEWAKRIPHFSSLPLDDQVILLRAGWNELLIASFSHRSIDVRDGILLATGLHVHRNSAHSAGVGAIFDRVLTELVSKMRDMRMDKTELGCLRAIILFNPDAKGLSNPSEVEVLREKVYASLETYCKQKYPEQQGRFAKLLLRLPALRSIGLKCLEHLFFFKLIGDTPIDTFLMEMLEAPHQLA

As usually defined, the AC50 is the concentration giving half of the maximal activity seen. In the case of `CN(C)c1ccc(C(=C2C=CC(=[N+](C)C)C=C2)c2ccccc2)cc1`, the compound was called inactive in [1], in assay [2], in [3], in assay [10] and in assay [15]. The AC50 in assay [4] is 0.205 µM (active); in [5] it was 0.214 µM (active); in assay [6], 0.0082 µM (active); in assay [7], 0.0192 µM (active); in assay [8], 0.668 µM (active); in assay [9], 0.356 µM (active). For the same compound, the AC50 was 0.055 µM (active) in assay [11]; 0.00948 µM (active) in [12]; 0.0527 µM (active) in assay [13]; 2.72 µM (active) in [14]; 0.00549 µM (active) in assay [16].

Consider `CC1CNCC(C)O1` (stereo not given), for which the result in assay [1], in assay [2] and in assay [3] was inactive.

Consider `O=C1OC2(c3ccccc31)c1cc(I)c(O)c(I)c1Oc1c2cc(I)c(O)c1I`, for which the result in assay [1], in assay [2], in assay [3], in [8], in [10] and in assay [13] was inactive. Besides, the AC50 in assay [4] was 5.74 µM (active); in [5], 4.58 µM (active); in assay [6], 6.03 µM (active); in assay [7], 4.8 µM (active); in assay [11] it was 12 µM (active); in [17] it was 3.22 µM (active). The AC50 in assay [12] is 22.5 µM (active); in assay [18], 12 µM (active); in [15], 7.01 µM (active); in assay [16] it was 8.51 µM (active).

`CC(C)C=O`: the compound was classed as inactive in [1], in [2] and in assay [3]. In assay [19], the AC50 was 100 µM (active).

For `c1cnc2c(c1)ccc1cccnc12`, the result in assay [1], in assay [2], in assay [3] and in [10] was inactive. The AC50 in assay [3] was 26.6 µM (active).

Take `C[C@]12CC[C@@H]3c4ccc(O)cc4CC[C@H]3[C@@H]1C[C@@H](O)[C@@H]2O`: the compound was classed as inactive in assay [1], in assay [19], in assay [3], in [4], in assay [5] and in assay [6]. Also, the outcome in [7], in assay [20], in assay [8], in assay [11], in assay [17] and in assay [12] was inactive. Further, the outcome in [13], in [14], in assay [15] and in assay [16] was inactive.

`OCC(F)(F)C(F)(F)C(F)(F)C(F)(F)C(F)(F)C(F)(F)C(F)(F)C(F)(F)C(F)(F)C(F)(F)C(F)(F)F`: the outcome in assay [1], in [2], in assay [19], in [4], in assay [5] and in assay [6] was inactive. Besides, the result in assay [7], in assay [8], in [10], in [17], in assay [13] and in assay [14] was inactive. The outcome in assay [15] and in assay [16] was inactive. Also, the AC50 in assay [11] is 271 nM (active) and 201 nM (active); in assay [15], 0.423 µM (active).

Turning to `Cc1cc(C(=C2C=CC(=Nc3ccc(S(=O)(=O)O)cc3)C=C2)c2ccc(Nc3ccc(S(=O)(=O)O)cc3)cc2)cc(S(=O)(=O)O)c1N`, the compound was classed as inactive in [1] and in assay [2].

As to `OCCN1CN(CCO)CN(CCO)C1`, the result in assay [1], in assay [2], in [19], in assay [3], in assay [10] and in [17] was inactive. Further, the outcome in assay [14] and in assay [15] was inactive. The AC50 was 34.1 µM (active) in assay [4]; 4.12 µM (active) in [5]; 31.1 µM (active) in assay [6]; 35.5 µM (active) in assay [7]; 29.2 µM (active) in [8]; 32.1 µM (active) in [11]. Besides, the half-maximal activity concentration (AC50) was 14.9 µM (active) in [12], 31.5 µM (active) in [13] and 29 µM (active) in assay [16].
